Assay outcomes from PubChem BioAssay.
BCR signal inh: blocks chronic active B-cell receptor signaling | ABC-DLBCL IkBa-CBG/CBR reporter, luminescence ratio, 4 h | Potency, µM (doses to about 46.1 µM), most hits filed as inhibitors | actives 0.05% (n = 340,000) | AID 493014; active means well fitted inhibition curve with a large enough effect in the signal ratio, with a control signal flat, not every such curve was filed as active; inconclusive means small, poorly fitted or top-dose-only effect, or effect the other way, or a change in a side signal; the % refers to the signal ratio
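TMD8 human ABC-DLBCL cells with doxycycline-inducible IκBα–green luciferase fusion and unfused red luciferase, in 0.5% FBS medium; compounds up to 46 uM, 4 h at 37C. Green/red luminescence ratio, filter-overlap corrected, fitted to concentration-response curves.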
Anesthetic bind: binds horse apoferritin like a general anesthetic. actives 0.074% (n = 350,000). Potency, µM (titrated, usually from 77.5 µM), hits mostly inhibitors. apoferritin/1-aminoanthracene competitive binding, fluorescence. AID 485281. P02791; further: nearly all actives have a fitted effect of over 20% in size
Target sequence (P02791 2-175 limits assumed): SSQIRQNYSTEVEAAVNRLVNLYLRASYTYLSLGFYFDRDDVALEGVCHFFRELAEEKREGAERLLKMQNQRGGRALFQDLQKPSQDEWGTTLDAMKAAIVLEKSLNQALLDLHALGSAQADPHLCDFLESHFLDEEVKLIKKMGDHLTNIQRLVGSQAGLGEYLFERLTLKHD
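Horse-spleen apoferritin (10 uM) in 50% saturated 1-aminoanthracene in PBS was incubated 10 min at room temperature with compound. Fluorescence (ex 380, em 535 nm) was normalized to free and bound 1-AMA, with concentration-response fitted by a four-parameter Hill equation.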
Glioma ERSR ind: ER stress response induction in glioma | U87-MG GRP78 promoter luciferase reporter, 16 h | Potency, µM, most hits filed as activators | actives 0.02% (n = 420,000) | AID 602332; further: series mostly up to about 76 µM; nearly all actives have a fitted effect of over 35% in size
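ERSR induction read as luciferase luminescence (Bright-Glo, 10 min at room temperature) in stably transfected human U87-MG glioma cells exposed to compounds for 16 h, using GRP78 as sensor.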
ALOX12 inh: blocks human arachidonate 12S-lipoxygenase; P18054; purified 12hLO, xylenol orange hydroperoxide absorbance; Potency, µM (highest dose often 108 µM), actives largely listed as inhibitors; actives 1.1% (n = 580,000); AID 1671190
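Hydroperoxide product was detected by ferrous iron/xylenol orange as the 573 to 405 nm absorbance ratio. Arachidonic acid at 40 uM (final) was turned over for 30 min at room temperature by 150 nM human 12hLO, pH 7.0 Hepes buffer, after 15 min compound preincubation.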
Hits are given with their value; n = inactive; u = inconclusive; x = no result shown; ! = not confirmed by another sample. A selection: hits, their analogues and other compounds. The true share with any hit is near 1.1%. Unless noted, the call rests on the fitted dose curve; in most records, active means well fitted curve in the direction sought with a large enough effect; inconclusive means small, poorly fitted or top-dose-only effect, or another doubt; inactive means no such curve, though single readings can be large; an effect the other way counts as inactive or inconclusive.

SMILES	BCR signal inh	Anesthetic bind	Glioma ERSR ind	ALOX12 inh
COc1ccc(NS(=O)(=O)c2ccc3c(c2)[C@H]2C=CC[C@H]2[C@@H](c2ccc(C(=O)O)cc2)N3)cc1	n	n	n	28µM!
C=CCn1c(SCC(=O)NC2CCCC2)nc2scc(-c3ccco3)c2c1=O	u	n	n	44.7µM
CCC(C)Sc1ccc(-c2nc3cnccn3c2NC2CCCCC2)cc1 (configuration not stated)	u	x	n	u
C/C(=N\NC(=O)C1CC1)c1ccc(OC(F)F)cc1OC(F)F	n	n	n	n
O=C(c1ccccc1)N1CCSc2ccc(Cl)cc21	x	x	x	n
COC(=O)c1ccc(OC(=O)/C=C/c2ccc(Br)o2)cc1	x	x	x	11.2µM
CCOc1ccc(C(C)=O)c2ccccc12	x	x	x	n
COC(=O)Cc1cc(=O)n2[nH]cnc2n1	n	n	n	6.3µM
c1coc(-c2cc3nc(NCc4ccc5c(c4)OCO5)ccn3n2)c1	x	x	n	32µM
CCN(CC)CCNCc1cc(Br)ccc1OCC(=O)NCc1ccccc1	n	n	n	28µM
COc1ccc(NC(=O)CSc2nc(O)cc(=O)n2-c2ccc(OC)cc2)cc1	u	n	n	13µM
C=CCOc1ccccc1N	x	x	x	5.6µM
N#Cc1c(SCC(=O)N2CCOCC2)nc(N2CCCC2)c2c1CCCC2	x	x	x	n
Cc1cccc(NC(=S)NCCc2ccccc2)c1C	n	n	n	u
CC(C)[C@@H]1Cc2[nH][nH]c(=O)c2[C@H](CCc2ccccc2)O1	x	x	x	n
CSc1cccc(NC(=O)c2ccc3c(c2)OCC(=O)N3)c1	x	x	x	n
COc1ccc(Br)cc1/C=N/Nc1cccc(C(=O)O)c1	u	n	n	u
Cc1ccc(NC(=O)CN(C)C(=O)c2cc(-c3ccco3)nc3ccccc23)cc1	n	x	n	7.08µM
CC(C)N1C(=O)[C@@H]2[C@@H](CCN2C(=O)CSCC(=O)O)N(Cc2cccc(F)c2)C1=O	x	x	x	35µM
COc1ccc(C(=S)NC2CCCCC2)cc1	u	n	n	u
CCOC(=O)c1sc(Nc2ccccc2)nc1C(F)(F)F	x	x	x	39.8µM
Fc1ccc(N/N=C/c2ccncc2)c(F)c1	n	n	n	u
CCCn1cnc2c1CN(S(=O)(=O)c1ccc(F)cc1)[C@H](C(=O)OC)C2	x	x	x	n
COc1ccc(C2CC(c3ccccc3NS(=O)(=O)c3ccccc3)=NN2C(C)=O)cc1 (configuration not stated)	x	x	x	n
Cc1cc(NC(=O)[C@@H]2CCCN2S(=O)(=O)c2ccccc2)no1	x	x	x	n
SMILES	BCR signal inh	Anesthetic bind	Glioma ERSR ind	ALOX12 inh
O=S(=O)(O)c1cccc2cccc(Nc3ccccc3)c12	x	x	n	39.8µM
O=C(Nc1cccc(N2C(=O)C=CC2=O)c1)c1cccs1	u	x	x	35µM
CN(C)c1nc(N)nc(CSc2ccccc2Cl)n1	x	x	x	n
Cc1nn(-c2ccccc2)c(N2CCCC2)c1/C=N/NC(=S)Nc1ccccc1C(F)(F)F	n	n	n	35µM
CNCc1ccc(-c2ccc(Br)cc2)o1	x	x	x	28µM
COc1ccccc1C(=O)N1CCC2(CC1)NC(=O)N(c1cccc(F)c1)N2	x	x	x	2.5µM
COc1ccccc1-c1nc(N(C)C)c2ccccc2n1	x	x	n	32µM
COc1ccc(CCNc2nc(-c3cc(OC)c(OC)c(OC)c3)cs2)cc1OC	x	x	x	7.9µM
Cc1ccc(NS(=O)(=O)c2cc([N+](=O)[O-])ccc2NNC(=S)Nc2cccc(Cl)c2)c(C)c1	u	n	n	x
COc1ccc(C(=O)/C=C/c2c(C)cc(C)cc2C)cc1	x	x	x	n
CCCc1cc(-c2n[nH]c(=S)n2-c2cccc(C)c2)cs1	n	u	n	45µM
O=C(O)c1cc(S(=O)(=O)N2CCN(C(c3ccccc3)c3ccccc3)CC2)ccc1Cl	n	n	n	40µM
COc1cc(-c2cc(C(=O)Nc3ccc(O)cc3)c3ccccc3n2)cc(OC)c1OC	u	n	n	45µM
COc1cccc(C2=Nn3c(nnc3-c3ccccc3O)SC2)c1	n	n	n	n
O=S(CCN1CCN(Cc2c(F)cccc2Cl)CC1)c1ccccc1 (configuration not stated)	x	x	x	n
COC(=O)c1ccc(NCc2cc(O)ccc2O)cc1O	x	x	n	5µM
Cc1ccc(-c2cc(C(=O)N3CCN(C(=O)c4ccco4)CC3)c3ccccc3n2)o1	x	x	x	17.8µM
CCN1c2cc(C(=O)Nc3ccc(C)cc3Cl)ccc2C(=O)N2CCCCCC21 (configuration not stated)	x	x	x	n
C=CC(C)(CCC=C(C)C)OC=O (configuration not stated)	x	x	x	n
Cc1ccc(S(=O)(=O)CNC(=S)c2cccc(Cl)c2)cc1	u	u	n	10µM
CCNC(=S)N/N=C(\C)c1ccc2ccccc2c1	u	n	x	x
COC(=O)c1ccc(NCc2c(O)ccc(O)c2Br)cc1Cl	x	x	n	0.89µM
Cc1ccc(NCc2ccccc2O)cc1	n	u	n	n
CCCCCn1nc(C(=O)Nc2nc(-c3ccc(OC)cc3)c(C)s2)c2ccccc2c1=O	x	x	x	n
CS(=O)(=O)c1ccc(OCC2(CNCc3ccc(Cl)cc3)C[C@@H](O)[C@@H](O)C2)cc1 (some centres not stated)	x	x	x	n
CCOC(=O)c1nn(-c2ccccc2)c(=O)c2c(N)scc12	n	n	n	35µM
CCCc1cc(=O)[nH]c(SCC(=O)Nc2sc3c(c2C#N)CCC(C)C3)n1 (configuration not stated)	n	u	n	40µM
